Reference: PubChem BioAssay AID588689 (Southern Research Specialized Biocontainment Screening …, 2011)
The whole screen tested about 340,000 compounds, of which about 1,000 (0.29%) were called active. Rule as the data show it: inconclusive = inhibition above about 29% without an active follow-up result; inactive = below that. Not all results are given here. Entries with a potency or affinity are not part of this list.

Target: Genome polyprotein (Dengue virus type 2 (strain 16681-PDK53)) (UniProt P29991)
Test: flavivirus cap methylation enzyme inhibition – biochemical, confirmation dose response, primary screen (AID 588689)
Conditions: Dengue-2 NS5 methyltransferase capping enzyme assay, at 25 µM, stronger effect = higher value
[1] = measured here: pilot screen replicate inhibition

Structure (SMILES) | inhibition | inhibition [1]
CCOC(=O)CN(C(=O)CNC(=O)c1ccco1)C(C(=O)NC1CCCC1)c1ccccc1OCC (centres undefined) | -1.62% (inactive) | 
NS(=O)(=O)c1ccc(CCNC(=O)CCNS(=O)(=O)c2ccccc2C(F)(F)F)cc1 | 0% (inactive) | 
C/C(=N\NS(=O)(=O)c1ccccc1)c1cccc(NC(=O)c2cccc(Cl)c2)c1 | -5.93% (inactive) | 
COc1cccc(NC(=O)CN(C)C(=O)CN2C(=O)c3ccc([N+](=O)[O-])cc3C2=O)c1 | -7.27% (inactive) | 
CS(=O)(=O)c1ccc(C(=O)OCC(=O)c2ccc(Cl)s2)cc1 | 4.34% (inactive) | 
CCCCCNC(=O)C1CCC(Cn2c(=S)[nH]c3ccccc3c2=O)CC1 (centres undefined) | -0.74% (inactive) | 
O=C(O)c1ccccc1Nc1ccccc1C(=O)O | 4.09% (inactive) | 
COc1cccc(Nc2ccccc2C(=O)O)c1 | -2.96% (inactive) | 
COc1ccccc1/C(C)=N/NC(=O)c1nnn(-c2nonc2N)c1C(C)C | -2.62% (inactive) | 
CC(=O)N1CCc2c(sc(NC(=O)c3cccc(N4C(=O)CCC4=O)c3)c2C(N)=O)C1 | -10.4% (inactive) | 
O=Cc1ccc(C(=O)O)cc1 | -0.73% (inactive) | 
Cc1cccc(N2C(=O)/C(=C\c3ccc(C(=O)O)cc3)c3ccccc3C2=O)c1 | 25% (inactive) | 
Cn1nc(-c2ccc(Cl)cc2)cc1NC(=O)Nc1ccccc1 | -6.13% (inactive) | 
COc1ccc(CN(C)C(=O)Cn2cnc3c(OCc4ccccc4)ncnc32)cc1OC | 3.64% (inactive) | 2.12%
O=C1c2cccc3cccc(c23)C(=O)N1CCN1CCN(CC(O)COc2ccccc2)CC1 (centres undefined) | 1.28% (inactive) | 
COc1ccc(C)cc1NC(=O)CN1CCN(c2ccccn2)CC1 | -3.92% (inactive) | 
Cn1c(=O)c2[nH]c(-c3ccccc3Cl)c(O)c2n(C)c1=O | -9.85% (inactive) | 
CC(=O)Nn1cc2c(c1-c1ccccc1)c(=O)n(C)c(=O)n2C | -11.6% (inactive) | -4.71%
CSc1nc(C=Nc2ccccc2Cl)c(O)n1Cc1cccc(Cl)c1 | -15.4% (inactive) | 
CCc1nnc(SCC(=O)Nc2ccc3c(c2)OCO3)n1CC | 2.59% (inactive) | 
COc1cc(C=C2C(=O)c3ccccc3C2=O)ccc1O | 25.4% (inactive) | 
COc1cc(/C=C/c2ccc3cccc(O)c3n2)c(Br)cc1O | -37.2% (inactive) | 
CCCCN1C(=O)NC(NS(=O)(=O)c2ccc(N)cc2)(C(F)(F)F)C1=O (centres undefined) | 1.6% (inactive) | 

Structure (SMILES) | inhibition | inhibition [1]
CC#CCN1C=C(C(=O)OCC)C(C)N(Cc2ccc(Br)cc2)S1(=O)=O (centres undefined) | 3.64% (inactive) | -3.33%
COc1ccccc1N1C(=O)CC(N(O)c2ccccc2)C1=O (centres undefined) | -4.6% (inactive) | 
CCCCOc1ccc(N2C(=O)CC(N(O)c3ccccc3)C2=O)cc1 (centres undefined) | -3.24% (inactive) | 
COc1ccccc1N1CCN(C2CC(=O)N(c3ccc(F)cc3)C2=O)CC1 (centres undefined) | 10.3% (inactive) | 
CCN(CC)C1CC(=O)N(c2ccc(Br)cc2)C1=O (centres undefined) | -14.3% (inactive) | 
CC(=O)c1ccc(C(=O)N(C)C2CCCN(Cc3ccccc3F)C2)s1 (centres undefined) | -12.1% (inactive) | 
Cc1ccc(S(=O)(=O)Nc2ccccc2C(=O)Nc2nc(-c3ccc(F)cc3)cs2)cc1 | 0.64% (inactive) | 
O=S(=O)(Nc1nc(-c2ccccc2)cs1)c1cccc(C(F)(F)F)c1 | 19.9% (inactive) | 
COc1ccc(-c2csc(NS(=O)(=O)c3ccc([N+](=O)[O-])cc3)n2)cc1 | 19.5% (inactive) | 
Cc1ccc(S(=O)(=O)Nc2nc(-c3ccccc3)cs2)cc1 | 23% (inactive) | 
COc1ccc(S(=O)(=O)N2CCCC2C(=O)NCc2cccs2)cc1 (centres undefined) | -17.2% (inactive) | 
CCOc1ccc(S(=O)(=O)N2CCCCC2)c2ccccc12 | -5.6% (inactive) | 
CCc1cccc(C)c1NC(=O)CSc1nc2ccccc2n1CC(=O)N(C)C | -2.07% (inactive) | 
O=C(O)COc1ccccc1C=NNc1ccc([N+](=O)[O-])cc1S(=O)(=O)Nc1ccc(Cl)cc1 | 35% (inactive) | 
Cc1ccc(NS(=O)(=O)c2ccc(N/N=C/c3ccncc3)c([N+](=O)[O-])c2)c(C)c1 | 2.21% (inactive) | 
COc1ccccc1NS(=O)(=O)c1cccc(C(=O)N/N=C/c2ccccc2OCC(=O)O)c1 | -8.38% (inactive) | 
O=C(O)COc1ccccc1/C=N/NC(=O)c1cc(-c2ccc(F)cc2)nc2ccccc12 | 1.48% (inactive) | 
O=C(O)COc1ccccc1/C=N/Nc1ccc(S(=O)(=O)N2CCOCC2)cc1[N+](=O)[O-] | 6.86% (inactive) | 
O=C(O)COc1ccccc1/C=N/NC(=O)c1cc(-c2ccccc2)nc2ccccc12 | 7.47% (inactive) | 
CCN(CC)S(=O)(=O)c1ccc(N/N=C/c2ccccc2OCC(=O)O)c([N+](=O)[O-])c1 | 13.7% (inactive) | 
COc1ccc(NS(=O)(=O)c2cc([N+](=O)[O-])ccc2NN=Cc2ccccc2OCC(=O)O)cc1 | -8.26% (inactive) | 
CNC(=O)N(O)C1N(/N=C/c2ccc(C)cc2)C(=S)SC1(C)C (centres undefined) | -3.93% (inactive) | 
O=C(CCOc1ccccc1)NNC(=O)c1ccccc1 | -4.63% (inactive) | 

Structure (SMILES) | inhibition | inhibition [1]
Cc1ccc(C)c(C(=O)CCC(=O)Nc2cccnc2)c1 | -3.23% (inactive) | 
CC1=C(C#N)C(=O)NC1(C)O (centres undefined) | 5.14% (inactive) | 
COc1ccc(N(CC(=O)N2CCN(Cc3ccccc3)CC2)S(=O)(=O)c2ccccc2)cc1 | -5.2% (inactive) | 
O=C(c1cccs1)N(Cc1ccco1)C1CCS(=O)(=O)C1 (centres undefined) | -4.01% (inactive) | 
O=C(Nc1ccccc1)c1ccccc1NC(=O)[C@H]1CCCC[C@H]1C(=O)O | -3.92% (inactive) | -1.53%
CCC(C)Sc1cc(-c2nc3ccc(Cl)cn3c2NC2CCCCC2)ccc1OC (centres undefined) | -12.6% (inactive) | 
Cc1cc(OC(C)C(=O)NC2CCN(Cc3ccccc3)CC2)c2c(C)cc(=O)oc2c1 (centres undefined) | -2.72% (inactive) | 
CCCCOC(=O)C1=C(C)NC(=O)NC1c1ccc(OC)cc1 (centres undefined) | -0.39% (inactive) | 
Cn1cc(C(=O)Nc2ccc(F)c(F)c2)cn1 | 0% (inactive) | 
COCC(=O)Nc1ccc(N2CCCC2)c(S(=O)(=O)Nc2ccccc2OC)c1 | -9.92% (inactive) | 
COc1ccc(N(CC(=O)NCCc2ccc(Cl)cc2)S(=O)(=O)c2c(C)[nH]c(=O)[nH]c2=O)cc1 | -3.87% (inactive) | 
C=CC[C@@H](CC(=O)N[C@@H](CO)Cc1ccccc1)C(=O)NC[C@@H](OC(=O)[C@@H](CC=C)Cc1ccc(F)cc1)c1ccccc1 | -8.18% (inactive) | 
CO/N=C(/C)CCS(=O)(=O)c1ccccc1 | -0.73% (inactive) | 
CC(C(=O)Nc1nncs1)N1C(=O)C2C3C=CC(C3)C2C1=O (centres undefined) | -5.41% (inactive) | 
CCN(CC(=O)NCc1cccs1)C(=O)CCC(=O)c1ccc(C)cc1 | -8.12% (inactive) | 
NC(=O)C1CCN(C(=O)CN(C2CCCCC2)S(=O)(=O)c2ccc(F)cc2)CC1 | -9.49% (inactive) | 
CCN(CC)S(=O)(=O)c1ccc2c(c1)N(CC(=O)N1CCC(C(N)=O)CC1)C(=O)CO2 | -6.21% (inactive) | 
O=S(=O)(c1ccc2ccccc2c1)N1CCN(S(=O)(=O)c2c(F)cccc2F)CC1 | 1.65% (inactive) | 
COc1cc(O)c(NC(C)=O)c2nonc12 | 15% (inactive) | 
CCOc1cc(Cl)c(NC(C)=O)cc1OCC | -5.19% (inactive) | 
CC(C)(C)OC(=O)N1CCN(C(=O)c2[nH]cnc2C(=O)Nc2cccc(Cl)c2)CC1 | -10.3% (inactive) | 
O=CN1CCN(C(=S)NC(=O)c2ccc(Cl)cc2)CC1 | -3.86% (inactive) | 
O=C1NN(c2ccc(F)cc2)C(=O)/C1=C/c1cccs1 | 8.53% (inactive) | 

Structure (SMILES) | inhibition | inhibition [1]
C=CCN1C(=O)/C(=C\c2cccs2)C(C(=O)OC)=C1C | -4.71% (inactive) | 
COC(=O)C1=C(C)NC(=O)/C1=C\c1cccs1 | 2.73% (inactive) | 
CC(C)CN1C(=O)/C(=C/c2cccs2)NC1=S | 4.84% (inactive) | 
COc1ccc(NS(=O)(=O)c2cccc(C(=O)NCC3(N(C)C)CCCCC3)c2)cc1 | -10.1% (inactive) | 
COCCNC(=O)c1ccc2c(=O)n(Cc3ccco3)c(SCC(=O)Nc3ccc(OC)cc3OC)nc2c1 | -3.55% (inactive) | 
COc1ccccc1N1CCN(S(=O)(=O)c2ccc3nc(-c4ccccc4)[nH]c3c2)CC1 | 1.09% (inactive) | 
O=C(O)CSc1c2c(nc3cc(C(=O)Nc4cccc(C(F)(F)F)c4)ccc13)CCC2 | 2.95% (inactive) | 
O=c1c2c(nc3cc(-c4cccc(Cl)c4)[nH]n13)CCCC2 | 1.45% (inactive) | 
O=C(NN=C1CCCC1)C(=O)Nc1cccc(C(F)(F)F)c1 | -3.35% (inactive) | 
O=C(CSc1nc2c(c(=O)[nH]1)CCC2)Nc1cccc(Cl)c1 | -8.06% (inactive) | 
Cc1ccc(S(=O)(=O)/N=C(\Nc2cccc(C)c2)Nc2nc(C)cc(C)n2)cc1 | -1.83% (inactive) | 
N#Cc1c(Nc2ccccc2)sc(C(=O)C2CC2)c1N | -8.93% (inactive) | 
CCN(CC)CCNC(C(=O)Nc1ccc([N+](=O)[O-])cc1Br)c1ccccc1 (centres undefined) | 3.24% (inactive) | 
COc1cc(C(=O)O)ccc1Cl | -1.59% (inactive) | 
Cc1cccc(N=Nc2cnc(N)s2)c1 | 0.79% (inactive) | 
CC(Oc1ccc2c(-c3ccccc3)cc(=O)oc2c1)C(=O)NCCCn1ccnc1 (centres undefined) | 2.17% (inactive) | 
CCC(=O)Nc1c(C)cc(C)cc1Cl | -1.67% (inactive) | 
CCC(=O)NC1=C(Nc2ccc(N)cc2)C(=O)c2ccccc2C1=O | 7.83% (inactive) | 
CCCC(=O)Nc1ccccc1NC(=O)CCC | 0% (inactive) | 
CC(C)NC1=C(Cl)C(=O)c2ccccc2C1=O | -0.68% (inactive) | 
O=C(NCCc1ccccc1)c1nc(CS(=O)(=O)c2ccc(Cl)cc2)no1 | -1.81% (inactive) | 
